Screening data as filed in PubChem.
Hits are enriched below; roughly 3.2% of the tested compounds scored in any of these assays.
NRP1-CendR mod: alters CendR peptide binding to human NRP-1. actives 0.85% (n = 360,000). inhibition, % at 25 µM. O14786. FAM-RPARPAR peptide binding to NRP-1, fluorescence polarization;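 active = inhibition or corrected inhibition above about 18%, plus a signal ratio from 0.5 to 1.5, limit read from the data, passing the limit was not always enough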
Target sequence (O14786 whole entry, looked up): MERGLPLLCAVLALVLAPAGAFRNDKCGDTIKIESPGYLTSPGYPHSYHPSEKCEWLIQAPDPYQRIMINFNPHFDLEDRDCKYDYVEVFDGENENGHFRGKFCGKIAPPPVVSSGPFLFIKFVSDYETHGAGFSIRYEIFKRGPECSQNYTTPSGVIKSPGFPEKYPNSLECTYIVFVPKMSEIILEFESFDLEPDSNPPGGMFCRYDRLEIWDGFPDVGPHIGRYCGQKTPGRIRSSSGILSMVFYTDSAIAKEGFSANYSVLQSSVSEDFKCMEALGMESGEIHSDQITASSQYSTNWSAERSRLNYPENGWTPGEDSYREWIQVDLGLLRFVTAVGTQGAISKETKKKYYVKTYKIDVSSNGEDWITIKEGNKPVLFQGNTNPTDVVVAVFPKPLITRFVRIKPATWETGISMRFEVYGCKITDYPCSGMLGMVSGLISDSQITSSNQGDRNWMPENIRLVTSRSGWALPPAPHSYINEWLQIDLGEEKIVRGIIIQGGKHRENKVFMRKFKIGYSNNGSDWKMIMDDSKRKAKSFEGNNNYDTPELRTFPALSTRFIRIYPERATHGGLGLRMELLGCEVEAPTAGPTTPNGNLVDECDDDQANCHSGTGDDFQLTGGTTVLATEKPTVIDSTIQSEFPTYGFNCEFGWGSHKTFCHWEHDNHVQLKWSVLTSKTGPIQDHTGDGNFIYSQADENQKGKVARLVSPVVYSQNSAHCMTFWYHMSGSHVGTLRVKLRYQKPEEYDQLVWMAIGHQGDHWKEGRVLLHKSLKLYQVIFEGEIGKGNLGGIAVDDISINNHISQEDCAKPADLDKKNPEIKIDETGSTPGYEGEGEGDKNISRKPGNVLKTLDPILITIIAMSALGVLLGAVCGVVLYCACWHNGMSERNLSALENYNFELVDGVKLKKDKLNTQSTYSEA
MEKK2mut PB1 HTS: signal of MEK5 binding to mutant human MEKK2 PB1 domain. bead flow cytometry, Alexa488-MEK5 binding to MEKK2 mutant. percent response, % at 10 µM. actives 0.35% (n = 290,000). AID 1530; in the data active = percent response above about 24%, passing the limit was not always enough
MEKK3 PB1 HTS: MEKK3-MEK5 PB1 interaction, increase or decrease; Q99759; actives 1.4% (n = 290,000); AID 1529; bead-based flow cytometry, Alexa488-MEK5 binding to MEKK3; actives lie on both sides; 0 = blocked by unlabeled MEK5, 100 = vehicle; binding response (% of control), % at 10 µM;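 active = binding response more than 3 SD above or below the average of its plate-row segment, actives on both sides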;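 also: Alexa488 bead fluorescence after subtracting the streptavidin-only scavenger bead signal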
SKN-1 inh: blocks SKN-1 activity in C. elegans; C. elegans VP596 Pgst-4::GFP/RFP ratio, acrylamide-induced, 24 h; inhibition, % at 21.8 µM; actives 0.49% (n = 360,000);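 active = interference check ratio from 0.5 to 1.5 plus GFP to RFP signal ratio inhibition reaching or exceeding a fixed threshold, cut at about 30% in these data, passing the limit was not always enough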
MEKK2wt PB1 HTS: raises or lowers MEK5 binding to wildtype human MEKK2 PB1 domain; Q9Y2U5; bead flow cytometry, Alexa488-MEK5 binding to MEKK2 WT; actives lie on both sides; binding response (% of control), % at 10 µM; actives 1.1% (n = 290,000); AID 1531; in the data active = binding response below about 67% or above about 130%
MEKK2wt confirm: raises or lowers MEK5 binding to wildtype human MEKK2, retest; shares compounds with MEKK3 PB1 HTS; binding response (% of control), % at 10 µM; AID 1892; actives 2.4% (n = 5,900); bead flow cytometry, Alexa488-MEK5 binding to MEKK2 WT; actives lie on both sides; in the data active = binding response below about 16% or above about 210%; inactive = in between
MEKK2mut-MEK5: signal of MEK5 binding to mutant human MEKK2, retest. shares compounds with MEKK3 PB1 HTS. bead flow cytometry, Alexa488-MEK5 binding to MEKK2 mutant. percent response, % at 10 µM. actives 2% (n = 5,900). AID 1893; in the data active = percent response mostly above about 71%, no sharp cut-off; inactive = mostly below about 38%;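 also: higher means compound restores mutant binding toward wildtype level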
MEKK3 confirm: MEKK3-MEK5 PB1 inhibition, single concentration confirmation; shares compounds with MEKK3 PB1 HTS; AID 1894; actives 1.8% (n = 5,900); binding response (% of control), % at 10 µM; bead flow cytometry, Alexa488-MEK5 binding to MEKK3; hits give low values;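 active = binding response below 72% of control, or above a set upper limit, though filed actives all read lower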;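 also: 100% = DMSO only wells and 0% = binding blocked by excess unlabeled MEK5; lower values mean stronger disruption of MEK5 binding to MEKK3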
* marks the source's active call; other numbers are inactive results; . = no result given; [ ] = another dose, or the depositor's remark.

SMILES	NRP1-CendR mod	MEKK2mut PB1 HTS	MEKK3 PB1 HTS	SKN-1 inh	MEKK2wt PB1 HTS	MEKK2wt confirm	MEKK2mut-MEK5	MEKK3 confirm
O=C1c2ccccc2-c2nc3ccccc3nc21	5	-27	67*[inhibitor]	-1	72	94	-7	99
COc1ccc(C(=O)C(=O)N2CCC(Cc3ccccc3)CC2)cc1OC	-21	.	.	3	.	.	.	.
CCC(=O)N1CCCC1(C)C(=O)Nc1ccc2nc(C)ccc2c1 (stereo not drawn)	10	.	.	0	.	.	.	.
COc1cc(CNc2nccn3ccnc23)cc(OC)c1	10	.	.	-3	.	.	.	.
COc1ccc2nc3cc(Cl)ccc3c(Nc3cc(CN4CCCC4)c(O)c(CN4CCCC4)c3)c2n1	0	22	97	-1	138*	138	26	96
Cc1ccc(NC(=O)CSc2ncc(S(=O)(=O)c3ccccc3)c(=O)[nH]2)cc1C	-11	2	100	0	101	.	.	.
O=C(O)CC1(CC(=O)Nc2ccc3ccccc3c2)CCCCC1	-4	-9	1.0*[inhibitor]	10	-1.0*[inhibitor]	100	3	105
CCN(CC)CCN1C(=O)c2cccc3cc(N)cc(c23)C1=O	60	13	105	-23	101	.	.	.
C/C=C/c1ccc(OCCCCN(C)Cc2ccccc2)c(OC)c1	-4	7	107	-13	139*	120	9	100
CSCCC(NC(N)=O)C(=O)Nc1cccc(S(=O)(=O)N2CCOCC2)c1 (stereo not drawn)	12	-9	72*[inhibitor]	1	83	98	0	102
CCn1ccnc1CNCc1ccc(OCC(O)CN(C)Cc2ccccc2)cc1 (stereo not drawn)	4	34	102	3	138*	118	23	104
O=C(c1ccc(Cl)cc1)[C@@H]1[C@@H]2C(=O)N(c3cccc4ccccc34)C(=O)[C@@H]2C2c3ccccc3C=NN21 (stereo partly drawn)	-4	1	153*	12	109	101	-8	100
CSCCC(NC(=O)c1cccc(S(=O)(=O)N2CCOCC2)c1)C(=O)Nc1ccc(F)cc1 (stereo not drawn)	-10	1	97	2	100	.	.	.
COc1cc2[nH]c3c(N4CCN(c5ccc(Cl)cc5)CC4)ncnc3c2cc1OC	-2	24*	111	9	157*	189	49	110
O=C(N/N=C/c1ccc(Br)cc1)c1ccc(NC(=O)c2ccccc2)cc1	-8	.	.	-12	.	.	.	.
Cc1cccc(N2C(=O)c3cccc(Oc4ccc(Cl)cc4)c3C2=O)c1	-1	0	130*	2	104	99	-4	104
Cc1ccccc1Nc1nc(N)[nH]c(=O)c1N=O	15	.	.	5	.	.	.	.
COc1cccc(Oc2ccc(C(F)(F)F)cc2NC(=O)c2cccc(F)c2)c1	8	5	111	23	110	.	.	.
CCN(CC)C(=S)Nc1ccc(OC)cc1	-2	1	155*	-5	113	103	2	104
COc1ccc(CN2CCN(CC(O)Cn3c4ccccc4c4ccccc43)CC2)cc1 (stereo not drawn)	-2	0	93	10	111	.	.	.
[O-][N+](=Cc1c(Cl)cccc1Cl)CC1(O)CCCCC1	-1	.	.	15	.	.	.	.
OC1(c2ccc(Cl)cc2)CCN(Cc2c[nH]c3ccccc23)CC1	-13	12	113	-9	151*	130	11	103
C=C1CCN([C@H](C(=O)NCc2ccc(Cl)cc2)C(C)C)S(=O)(=O)c2ccccc21	16	-3	80*[inhibitor]	20	96	95	-5	97
COc1ccc(OC)c(Nc2nc(NCc3ccco3)c3ccccc3n2)c1	-8	24*	117	-1	206*	175	61	109
CCn1c(COc2ccc(=O)n(-c3ccccc3)n2)n[nH]c1=S	-5	4	129*	-3	117	89	-8	94
SMILES	NRP1-CendR mod	MEKK2mut PB1 HTS	MEKK3 PB1 HTS	SKN-1 inh	MEKK2wt PB1 HTS	MEKK2wt confirm	MEKK2mut-MEK5	MEKK3 confirm
O=C(Nc1ccc2nc(-c3ccc4nc[nH]c4c3)[nH]c2c1)c1cccs1	1	3	98	9	110	.	.	.
CCn1c(SCC(=O)NNC(=O)c2ccccc2)nnc1-c1ccco1	8	-13	73*[inhibitor]	8	68	99	-6	99
COc1ccc(C(CNC(=O)C(C)Sc2ccccc2)N2CCOCC2)cc1 (stereo not drawn)	-5	.	.	-4	.	.	.	.
CC(C)(C)c1ccc(C(=O)N2CCC2(C)C(=O)NCc2ccc3c(c2)OCO3)cc1 (stereo not drawn)	4	.	.	0	.	.	.	.
FC(F)(F)c1ccc2c(c1)nc1n2CCCC1	-4	3	104	1	109	.	.	.
Cn1c(CNC(=O)CNC(=O)Cc2ccccc2)cc(=O)n(C)c1=O	-82	0	98	6	99	.	.	.
Cc1ccc(C)n1-c1ccc(-c2ccnc(N)n2)cc1	-46	14	147*	0	112	104	5	100
C1CCC(C23CC4CC(CC(C4)C2)C3)NC1 (stereo not drawn)	10	7	123*	-9	100	101	-1	102
O=C(CSc1nnc(-c2cccs2)n1Cc1ccccc1)NCc1ccc2c(c1)OCO2	24*	-9	76*[inhibitor]	-14	90	103	1	105
Cc1ccc(C(=O)O)cc1NC(=O)CCc1c(C)noc1C	8	.	.	4	.	.	.	.
CCN1CCN(Cc2ccc(NC(=O)c3cc(NC(=O)c4cnn(-c5ccccc5)c4N)cc(OC)c3)cc2C(F)(F)F)CC1	10	53*	107	8	151*	214*	48	100
CCOC(=O)C1=C(C)NC2=C(C(=O)CCC2)C1c1coc2ccccc2c1=O (stereo not drawn)	-4	-4	91	-1	91	.	.	.
O=C(/C=C/c1cccc([N+](=O)[O-])c1)N1CCN(c2ccc(F)cc2)CC1	-6	0	133*	2	109	96	-5	97
